Data from PubChem BioAssay AID2562 (National Center for Advancing Translational Sciences (NCATS), 2010).
Records with an inconclusive call do not appear. Activity calls are given as the source filed them. Calls follow the shape of the dose curve; as a rule, active = well fitted curve in the direction sought with a large enough effect; inconclusive = small, poorly fitted or top-dose-only effect, or effect the other way, or another doubt; inactive = no such curve, though single readings can be large or run the other way.

biological target: Pyruvate kinase PKLR (Homo sapiens) (UniProt P30613); experiment: Secondary LDH Assay for Activators of Human Reticulocyte Pyruvate Kinase: for Probe SAR; conditions: purified hPK-R, LDH-coupled NADH fluorescence kinetic; series mostly up to 58.4 µM
Sequence (P30613 whole entry, looked up): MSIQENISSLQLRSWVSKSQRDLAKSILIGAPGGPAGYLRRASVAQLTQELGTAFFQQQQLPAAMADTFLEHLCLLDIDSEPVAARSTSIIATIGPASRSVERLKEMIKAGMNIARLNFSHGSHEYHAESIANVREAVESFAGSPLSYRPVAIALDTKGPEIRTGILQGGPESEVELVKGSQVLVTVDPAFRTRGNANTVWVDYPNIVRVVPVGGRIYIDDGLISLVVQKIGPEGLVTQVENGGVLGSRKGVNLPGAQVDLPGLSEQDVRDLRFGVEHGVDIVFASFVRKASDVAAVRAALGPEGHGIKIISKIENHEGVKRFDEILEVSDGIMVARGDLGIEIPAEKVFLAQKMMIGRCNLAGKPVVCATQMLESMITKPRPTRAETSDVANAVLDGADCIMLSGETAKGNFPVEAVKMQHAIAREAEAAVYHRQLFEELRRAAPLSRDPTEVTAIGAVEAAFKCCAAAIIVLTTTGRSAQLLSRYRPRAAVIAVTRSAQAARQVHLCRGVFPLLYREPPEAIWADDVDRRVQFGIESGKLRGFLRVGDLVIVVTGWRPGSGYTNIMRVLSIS
Text: NIH Chemical Genomics Center [NCGC] Wael M. Rabeh, Lyudmila Nedyalkova and Hee-Wan Park [Structural Genomics Consortium, 100 College St. Toronto, Ontario, Canada] NCGC Assay Overview: Human pyruvate kinase reticulocyte (hPK-R) enzyme was supplied as a highly purified (>95% pure) preparation from Structural Genomics Consortium in Toronto (Ontario, Canada) and a secondary assay was used to evaluate compounds. This assay couples the formation of pyruvate from hPK-R using lactate dehydrogenase (LDH) and NADH. The depletion of NADH is followed in a fluorescent-based kinetic assay that follows the formation of pyruvate to lactate, as catalyzed LDH. Pyruvate kinase substrates, PEP and ADP, were present in the assay at 0.1 mM and 4 mM respectively. In this kinetic assay initial rates were determined by following the fluorescence of NADH depletion.
NCGC Assay Protocol Summary: Three uL of substrate mix (final concentration, 50 mM Tris-Cl pH 8.0, 200 mM KCl, 15 mM MgCl2, 0.1 mM PEP, 4.0 mM ADP, and 0.2 mM NADH) was dispensed into black-solid 1536 well plates. 23 nL of compounds were delivered by a pin tool and 1 uL of enzyme mix (final concentrations, 10 nM hPK-R and 1 uM of LDH) was added. Plates were immediately placed in ViewLux (Perkin Elmer) and NADH fluorescence was determined at 30 second exposure intervals for between 3 and 6 minutes. Data were normalized to the uninhibited and EC100 activation using known activators such as fructose-bis-phosphate.

Potency, inactive:
O=C1CCc2cc(S(=O)(=O)Nc3ccncc3)ccc2N1
Cc1ccc(NS(=O)(=O)c2cc3c(cc2N2CCC2)NC(=O)CC3)cc1C
Cc1cc(N2C(=O)c3ccccc3C2=O)n[nH]1
Cc1ccc2nc(-c3cccs3)c(Nc3ccccc3)n2c1
Cc1ccc(NS(=O)(=O)c2cccc(C(=O)O)c2)cc1C
Cc1ccc(NS(=O)(=O)c2ccc3c(c2)n(C)c(=O)n3C)cc1C
O=C1c2ccccc2C(=O)N1Cc1ccccc1
Cc1ccc(NS(=O)(=O)c2ccc3c(c2)CC(=O)N3C)cc1C
O=C1c2ccccc2C(=O)N1c1cccc(O)c1
O=C1c2ccccc2C(=O)N1c1ccncc1
Cc1ccc(NS(=O)(=O)c2cc3c(cc2N2CCCCC2)NC(=O)CC3)cc1C
O=S1(=O)N=C(Oc2ccccc2Cl)c2ccccc21
Nc1cccc(S(=O)(=O)N2CCCN(S(=O)(=O)c3ccc4c(c3)OCCO4)CC2)c1
Cc1ccccc1OC1=NS(=O)(=O)c2ccccc21
COc1cccc(Cn2ncc3c4sc(SC)cc4n(C)c3c2=O)c1
CC(=O)N1c2ccc(S(=O)(=O)Nc3ccc(C)c(C)c3)cc2CC1C (stereo not given)
O=C1NS(=O)(=O)c2ccccc21
O=C1CCc2cc(S(=O)(=O)Nc3ccc4c(c3)OCCO4)ccc2N1
O=C1c2ccccc2C(=O)N1c1ccc(Cl)cc1
Cc1ccc(NS(=O)(=O)c2ccc3c(c2)CCN(C(=O)C(F)(F)F)C3)cc1C
Cc1ccc(NS(=O)(=O)c2cc3c(cc2C)OCC(=O)N3)cc1C
COc1cc(F)c(S(=O)(=O)N2CCCN(S(=O)(=O)c3cccc(N)c3)CC2)c(F)c1
Cc1ccc(NS(=O)(=O)c2cc3c(cc2/C=C/c2ccccc2)NC(=O)CO3)cc1C
O=C1c2ccccc2C(=O)N1Cc1cccnc1
O=C1c2ccccc2C(=O)N1c1cccc(=O)[nH]1
Cc1ccc(NS(=O)(=O)c2cccc(F)c2)cc1C
O=C1c2ccccc2C(=O)N1c1ccc(O)cc1
Cc1ccc(N(C)S(=O)(=O)c2ccc3c(c2)CCC(=O)N3)cc1C
COc1ccccc1N1C(=O)c2ccccc2C1=O
O=C1c2ccccc2C(=O)N1c1cccc2ncccc12
COc1cccc(NS(=O)(=O)c2ccc3c(c2)CCC(=O)N3)c1
O=C1c2ccccc2C(=O)N1c1ncccc1O
Cc1ccc(NS(=O)(=O)c2ccc3[nH]c(=O)[nH]c3c2)cc1C
O=C1c2ccccc2C(=O)N1C1CCCCC1
O=S1(=O)N=C(Oc2cccc(Cl)c2)c2ccccc21
Cc1ccc(-c2nc3cnccn3c2Nc2ccc(C(C)C)cc2)o1
Cc1nc(-c2ccc(S(=O)(=O)Nc3ccc(C)c(C)c3)s2)cs1
O=C1CCc2cc(S(=O)(=O)Nc3cccc4ccccc34)ccc2N1
Cc1ccc(NC(=O)c2ccc3c(c2)CCC(=O)N3)cc1C
O=C1c2ccccc2C(=O)N1c1cccc2cccnc12
